Bioassay records deposited in PubChem BioAssay by National Center for Advancing Translational Sciences (NCATS).
FLuc modulator – counter-screen for miR-21 project: firefly luciferase inhibitors or activators. Potency, µM (highest dose often 57.5 µM), without a hit: top-dose activity change, negative = inhibition, usual class: inhibitors. P08659. purified FLuc, Km substrates, luminescence inhibition. AID 588342. actives 6.9% (n = 360,000);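 also: plate controls were vehicle for no effect and reference inhibitor for full effect; nearly all actives have a fitted effect of over 55% in size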
Target sequence (P08659 whole entry, looked up): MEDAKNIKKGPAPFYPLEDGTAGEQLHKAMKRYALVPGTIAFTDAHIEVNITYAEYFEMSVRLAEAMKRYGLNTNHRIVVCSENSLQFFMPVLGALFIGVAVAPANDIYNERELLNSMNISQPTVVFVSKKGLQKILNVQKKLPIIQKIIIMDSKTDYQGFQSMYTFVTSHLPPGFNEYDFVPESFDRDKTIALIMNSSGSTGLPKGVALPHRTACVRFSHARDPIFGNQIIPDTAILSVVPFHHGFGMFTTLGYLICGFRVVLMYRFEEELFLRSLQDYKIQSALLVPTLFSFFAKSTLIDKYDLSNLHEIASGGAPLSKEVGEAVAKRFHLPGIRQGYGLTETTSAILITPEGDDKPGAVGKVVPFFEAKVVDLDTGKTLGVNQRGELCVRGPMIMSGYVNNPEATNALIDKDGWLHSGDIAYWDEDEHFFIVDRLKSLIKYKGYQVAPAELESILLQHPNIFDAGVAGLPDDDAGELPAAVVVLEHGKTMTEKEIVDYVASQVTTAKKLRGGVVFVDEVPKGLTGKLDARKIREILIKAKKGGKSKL
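Purified P. pyralis luciferase (10nM final) with 10uM D-luciferin and 10uM ATP (Km levels) in 50mM Tris acetate pH 7.5, 10mM Mg acetate, 0.01% Tween-20, 0.05% BSA; qHTS 6-point titration, ~60 µM downward; luminescence read.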
Rab9 promoter act – activates the Rab9 promoter. Huh7 Rab9 promoter-luciferase reporter, luminescence, 24 h. Potency, µM (highest dose often 9.22 µM), for the others: at the highest dose activation, negative = inhibition, hits mostly activators. actives 2.8% (n = 320,000); also: % of control where 0% means no effect; nearly all actives have a fitted effect of over 60% in size
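Luciferase signal after 10 min detection reagent at ambient indicates Rab9 promoter upregulation; stably transfected Huh7 cells were treated 24 h with compound in DMSO at 37 °C, 5% CO2.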
Luc counter – blocks Kinase-Glo luciferase, a counter-screen artifact; Q27757; Kinase-Glo luciferase, ATP luminescence, 8 min; Potency, µM (doses to about 38.3 µM), for the others: at the top dose activity change, negative = inhibition, actives largely listed as inhibitors; actives 0.28% (n = 200,000); AID 1379; also: % is scaled to controls: 0 for no effect and ±100 for the full control effect; nearly all actives have a fitted effect of over 60% in size
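Inhibition of Kinase-Glo luciferase light generation was assessed at 10 uM ATP in pH 7.2 imidazole buffer, with luminescence measured after eight minutes at ambient temperature.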
NPC1 promoter act – NPC1 promoter activation. Potency, µM (titrated, usually from 9.22 µM), without a hit: at the highest dose activation, hits mostly activators. Huh7 NPC1 promoter luciferase reporter, 24 h. AID 485313. actives 2.4% (n = 320,000); also: % of control where 0% means no effect; nearly all actives have a fitted effect of over 60% in size
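Cells: Huh7 expressing luciferase under the NPC1 promoter, 1500/well. Seeded 2 h, compound added, incubated 24 h at 37 °C. Luciferase reagent, 10 min ambient, then luminescence.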
SMN2 splice enh – increases expression of the SMN2 splice variant; HEK293 SMN2-luciferase splicing reporter, luminescence, 30-36 h; Potency, µM (top dose mostly 46.1 µM), for the others: top-dose activity change, positive = activation, hits mostly activators; actives 2.8% (n = 210,000); AID 1458; also: % of control where 0% means no effect; nearly all actives have a fitted effect of over 55% in size
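qHTS luciferase splicing reporter: luminescence rises when SMN2 exon 7 is included in transfected HEK293 cells. Compound exposure lasted 30-36 h at 37C, with 4.5 mM final sodium butyrate as control, followed by a ONE-Glo read.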
An asterisk follows results filed as active; ? = inconclusive; nt = not tested or not shown; ! = not active in a repeat; [ ] = dose if it differs, or a comment. Hits are enriched below; roughly 7.3% of the tested compounds scored in any of these assays. Calls follow the shape of the dose curve; as a rule, active = well fitted curve in the direction sought with a large enough effect; inconclusive = small, poorly fitted or top-dose-only effect, or another doubt; inactive = no such curve, though single readings can be large; an effect the other way counts as inactive or inconclusive. Potency is read from the fitted curve at half-maximal effect.

SMILES	FLuc modulator	Rab9 promoter act	Luc counter	NPC1 promoter act	SMN2 splice enh
CC#CCN1c2ccccc2[C@]23C[C@@H](C(=O)OC)N(C(=O)CC(C)C)C2=NC(C(=O)OC)=C(C(=O)OC)[C@H]13	nt	nt	-2%[7.66 µM]	nt	1%[9.22 µM]
CCCCN1CCc2nc(Nc3ccc(OC)cc3OC)ncc2C1	-1%	nt	nt	nt	nt
CC1Cc2cc(S(=O)(=O)NCc3ccc(F)cc3)ccc2N1C(=O)C1CCC1 (centres undefined)	-9%	nt	nt	nt	nt
COc1cccc(/C=N/Nc2nc(-c3cccnc3)nc3ccccc23)c1	1.5µM*	13%	nt	3%	nt
CCS(=O)(=O)N1CCc2cc(C(=O)Nc3ccc(OC)cc3OC)ccc21	-13%	nt	nt	nt	nt
COc1cc(C)c(S(=O)(=O)Nc2ccccc2F)cc1C	3%	-2%	0%	-1%	2.2µM*
CCOc1ccc(CNC(=O)Nc2ccc3c(c2)N(C)C(=O)c2ccccc2S3)cc1	-5%	nt	nt	nt	nt
O=C(NCCO)c1ccc2nc(Cc3cccc(Cl)c3)oc2c1	3%	8%	nt	4%	nt
Cc1ccccc1-c1nc(CS(=O)(=O)CC(=O)NCC(C)c2ccccc2)c(C)o1 (centres undefined)	-18%	nt	nt	nt	6%
CSc1cccc(NC(=S)N2CCC(c3ccccc3)C2)c1 (centres undefined)	15µM*	14%	nt	18%	nt
N#Cc1cc2c(nc1SCc1ccccc1)CCC2	-1%	-1%	0%	0%	-4%
Cc1ccc(O)c(NC(=O)c2ccc(Br)c(S(=O)(=O)N3CCCCC3)c2)c1	?	nt	nt	nt	-22%
Cc1csc(NC(=O)c2ccoc2C)n1	?	?	?	?	13µM*
CCN(CC)S(=O)(=O)c1ccc(N2CCOCC2)c(NC(=O)COc2ccc(C#N)cc2)c1	15µM*	-3%	nt	-5%	nt
COc1ccc(NS(=O)(=O)c2ccc3oc(Nc4ccc5c(c4)OCCO5)nc3c2)cc1	19µM*	13%	-5%	1%	7%
CC(=O)Nc1ccc(NC(=O)[C@@H]2CCCC[C@@H]2C(=O)O)cc1	-1%	-4%	-1%	2%	-32%
CCCCN1C(=O)C(O)(CC(=O)c2ccc(C(C)(C)C)cc2)c2ccccc21 (centres undefined)	4%	nt	nt	nt	5%
Nc1nc2c(C(=O)N3CCOCC3)nnn2c2ccccc12	12µM*	3.2µM*	nt	3.2µM*	nt
CCOC(=O)c1c(C)[nH]c(C)c1S(=O)(=O)N1CCCC(C(=O)NCc2ccc(Cl)cc2)C1 (centres undefined)	-10%	nt	nt	nt	nt
CCn1c(C)nc2cc(C(=O)N/N=C/c3ccc(N4CCOCC4)cc3)ccc21	-18%	2%	-1%	11%	11%
CC(=O)c1ccc(CCCCCCCCCC(=O)O)s1	?	-4%	3%	-1%	9%
O=C(NCc1ccccc1F)c1ccc2c(c1)OCCO2	?	28%	nt	?	nt
COC(=O)c1c(NC(=O)Cc2coc3cc(C)ccc23)sc2c1CCC2	-10%	nt	nt	nt	-2%
Cc1ccc(NC(=O)CCC(=O)c2cccs2)cc1	11µM*	-3%	0%	0%	-24%
O=C(CCCc1ccccc1)NCCC1=CCCCC1	24µM*	4%	1%	-4%	-6%
SMILES	FLuc modulator	Rab9 promoter act	Luc counter	NPC1 promoter act	SMN2 splice enh
CCOC(=O)CCSc1nc(C)c2cc(OC)ccc2n1	13µM*	?	-1%	?	12%
C=CCc1cccc(C=NNC(=O)CN2CCN(Cc3ccccc3)CC2)c1O	nt	-33%[46.1 µM]	nt	-13%[46.1 µM]	nt
O=C(O)Cc1cccc(OCCCN(Cc2cccc(C(F)(F)F)c2Cl)CC(c2ccccc2)c2ccccc2)c1	nt	nt	-1%[39.9 µM]	nt	nt
FC(F)(F)c1nc2ccccc2nc1N/N=C\c1ccccc1	15µM*	7%	-5%	0%	-18%
Cc1ccc(-c2cc(-c3ccccc3C)[nH]n2)c(O)c1	11µM*	3.5µM*	-5%	4µM*	-41%
COc1cc(/C=N/Nc2nc(Nc3ccccc3)nc(-n3nc(C)cc3C)n2)cc(OC)c1OC	2.7µM*	3%	-1%	14%	-7%[1.84 µM]
O=C(COC(=O)c1ccco1)c1ccc(F)cc1	2.7µM*	1%	nt	0%	nt
Cc1ccsc1CN1CCc2nc(Nc3ccccc3)ncc2C1	12µM*	nt	nt	nt	nt
CCOc1ccc(C(=O)NCC2OCCc3ccccc32)cc1 (centres undefined)	17µM*	13%	-8%	8%	24%
COc1ccc(CNC(=O)C(C)n2nc(C)c3sc4ccccc4c3c2=O)cc1OC (centres undefined)	-2%	nt	nt	nt	nt
Clc1ncccc1-c1nnn(-c2ccccc2)n1	2.4µM*	1.4µM*	nt	1.1µM*	nt
Cc1ccc(S(=O)(=O)Nc2nc(C)c(C(=O)N/N=C/c3ccccc3)s2)cc1	6µM*	7%	2%	-1%	-37%
Nc1cc2nn(-c3ccccc3)nc2cc1Cl	1.3µM*	19%	-26%	6%	3.2µM*
CCOC(=O)Cc1csc(NC(=O)c2ccc(Br)s2)n1	24µM*	12%	-6%	1%	-6%
Cc1ccc(C)c(N2CCN(C(c3ccc(F)cc3)c3nnc(-c4ccccc4)o3)CC2)c1 (centres undefined)	-5%	nt	nt	nt	-10%
O=C(NCc1cccs1)c1cc(-c2ccc(O)cc2)on1	?	3.5µM*	nt	?	nt
CCN(CC)c1ccc(C=C2C(=O)OC(C)(C(C)(C)C)OC2=O)cc1 (centres undefined)	-1%	2%	-2%	-5%	9%
Cc1ccc2oc(-c3cc(NC(=O)Cc4ccccc4)ccc3Cl)nc2c1	-15%	nt	nt	nt	6%
O=C(Nc1cccc2nsnc12)c1cccs1	13µM*!	3.2µM*!	-11%	?	71%
Cc1ccnc(NC(=O)c2ccc(Cl)s2)c1	7.6µM*	1.6µM*	nt	3.2µM*	nt
COc1ccc(C(=O)NCc2ccncc2)cc1OC	0%	-3%	-1%	-1%	-11%
C=CCNc1nc2ccccc2c(=O)[nH]1	2%	-31%	2%	-2%	28%
CCN(CC)S(=O)(=O)c1ccc(C(=O)Nc2ccc3c(c2)OCCO3)cc1	?	5%	-2%	9%	-3%
COC(=O)C1=C(C)NC(C)=C(C(=O)OC)C1c1ccc2ccccc2n1	3%	-1%	-2%	-3%	2%
COCCNC(=O)Cn1c(=O)c2cccn2c2ccc(F)cc21	-1%	nt	nt	nt	nt
O=C(Nc1ccc(Cl)cc1)c1ccc2c(=O)n3c(nc2c1)CCCCC3	?	19%	nt	15%	nt
Cc1ccc(C(=O)CCC2CCCCC2=O)cc1 (centres undefined)	13µM*	?	-2%	?	-7%
CC1(C)CC(=O)c2cnc(N3CCc4ccccc4C3)nc2C1	2.7µM*	?	-1%	2.8µM*	-35%
Cc1ccc([N+](=O)[O-])cc1S(=O)(=O)Nc1cccc(-c2ccc(N3CCCC3)nn2)c1	19µM*	15%	nt	18%	nt
